These results are taken from PubChem BioAssay (Tox21).

Several values for one entry are separate records, joined by “and”; a condition that tells them apart may be missing. Equal entries are not always repeated. Unmarked numbers belong to inactive results. Inconclusive results are not listed. Activity calls are given as the source filed them. Unless noted, calls follow the shape of the dose curve; as a rule, active = well fitted curve in the direction sought with a large enough effect in the repeat runs; inconclusive = weak or mixed curves; inactive = no such curve, though single readings can be large; an effect the other way counts as inactive or inconclusive.

The nature of experiment [1]: qHTS assay for small molecule agonists of the p53 signaling pathway (AID 651631; calls by dose curve; also: nearly all actives have a fitted effect of over 15% in size). Summed up:
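Stably transfected HCT-116 cells (beta-lactamase behind p53 response elements) get compounds after a 5 h settling period; 16 h later at 37 °C, FRET substrate is loaded and fluorescence read after 2 h.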

A short description of experiment [2]: qHTS assay for small molecule agonists of the p53 signaling pathway - cell viability (AID 651633; calls by dose curve;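 also: p53RE-bla HCT reporter cells with a stable beta-lactamase p53 reporter; series mostly up to about 83 µM; nearly all actives have a fitted effect of over 30% in size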). Summed up: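 p53RE-bla cells, seeded at 4,000 per well and rested 5 h at 37 C/5% CO2, received compounds in DMSO for 16 h at 37 C. CellTiter-Glo was then added, and luminescence was read after 30 min at room temperature to gauge cytotoxicity.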
Experiment [3] can be described thus: qHTS assay to test for compound auto fluorescence at 460 nm (blue) in HEK293 cells (AID 720678). Summed up: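 Intrinsic compound fluorescence is recorded in live HEK293 cultures after overnight incubation at 37C, 5% CO2, using excitation 405 nm and emission 460 nm. Values are referenced to triamterene.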
Experiment [4] is described as follows: qHTS assay to test for compound auto fluorescence at 590 nm (red) in HEK293 cells (AID 720679). The procedure, abridged: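 Red autofluorescence, HEK293 cells: 2,000 cells/well; attach 4-5 hr 37C; add 23 nL cpd or DMSO; incubate o/n 37C 5% CO2; read Ex540/Em590; Rose Bengal sodium reference.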
Experiment [5] in a line: qHTS assay to test for compound auto fluorescence at 535 nm (green) in HEK293 cells (AID 720680).
Experiment [6] in a line: qHTS assay to test for compound auto fluorescence at 590 nm (red) in HepG2 cell free culture (AID 720684). Summed up:
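Ex 540 / Em 590 nm read of compound in cell-free MEM (10% FBS). Rose Bengal sodium reference.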

The target in experiment [7] is Glucocorticoid receptor (Homo sapiens) (UniProt P04150). Briefly: qHTS assay to identify small molecule agonists of the glucocorticoid receptor (GR) signaling pathway (AID 720691; active = well fitted activation curve with a large enough effect in the signal ratio in the repeat runs, not every such curve was filed as active; the % refers to the signal ratio). Summed up:
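HeLa GR-bla reporter line; cells pre-incubated 4 h, compound in DMSO 18 h at 37 C; LiveBLAzer B/G FRET substrate 2 h RT; fluorescence intensity read-out.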

Experiment [8] is described as follows: qHTS assay for identifying genotoxic compounds that show differential cytotoxicity against isogenic chicken DT40 cell lines with known DNA damage response pathways - wild type cell line (AID 743012). Also: nearly all actives have a fitted effect of over 60% in size. Also: potency is read from the fitted curve at half-maximal effect. Summed up:
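CellTiter-Glo luminescence readout of viability in wild type DT40 cells after 40 h compound exposure at 37 C/5% CO2; 300 cells/well; reagent incubated 30 min at room temperature before reading.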

A short description of experiment [9]: qHTS assay for identifying genotoxic compounds that show differential cytotoxicity against isogenic chicken DT40 cell lines with known DNA damage response pathways - Rev3 mutant cell line (AID 743014). Also: nearly all actives have a fitted effect of over 55% in size. Also: potency is read from the fitted curve at half-maximal effect.
A short description of experiment [10]: qHTS assay to identify small molecule antagonists of the thyroid receptor (TR) signaling pathway - cell viability counter screen (AID 743064). Also: nearly all actives have a fitted effect of over 50% in size. The procedure, abridged: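 Counter screen for cytotoxicity: compound plus T3 (1 nM final) on GH3.TRE-Luc cells, 23.5 h at 37 °C, then fluorescence viability readout with CellTiter-Fluor.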
Experiment [11] has as its target Estrogen receptor (Homo sapiens) (UniProt P03372). Briefly: qHTS assay to identify small molecule agonists of the estrogen receptor alpha (ER-alpha) signaling pathway (AID 743075; calls by dose curve;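 also: HEK293 GripTite cells with ER-alpha and UAS-driven beta-lactamase reporter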).
For experiment [12] the target is unchanged. The experiment in a line: qHTS assay to identify small molecule agonists of the estrogen receptor alpha (ER-alpha) signaling pathway using the BG1 cell line (AID 743079). Also: nearly all actives have a fitted effect of over 20% in size.
A short description of experiment [13]: qHTS assay to identify small molecule antagonists of the estrogen receptor alpha (ER-alpha) signaling pathway using the BG1 cell line (AID 743080; calls by dose curve;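 also: BG1 cells stimulated with 17beta-estradiol alongside compound; series mostly up to about 70 µM; nearly all actives have a fitted effect of over 25% in size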). Summed up:
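Readout is ONE-Glo luminescence, taken 30 min at room temperature after reagent addition, preceded by a CellTiter-Fluor viability read; BG1-Luc-4E2 cells had received compound and 17beta-estradiol for 21.5 h at 37 C.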

Experiment [14] in a line: qHTS assay to identify small molecule that activate the aryl hydrocarbon receptor (AhR) signaling pathway - cell viability counter screen (AID 743086).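 Also: HepG2 liver cells carrying the AhR DRE luciferase reporter; series mostly up to about 70 µM; nearly all actives have a fitted effect of over 45% in size.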 The procedure, abridged: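 HepG2-AhR-luc (HG2L7.5c1) cells, 4000/well, were preincubated 5 h at 37C, exposed to compound in qHTS format for 24 hr at 37C, then given CellTiter-Fluor for 30 min; viability was read as fluorescence in the reporter wells.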

Experiment [15] has as its target Peroxisome proliferator-activated receptor gamma (Homo sapiens) (UniProt P37231). Briefly: qHTS assay to identify small molecule agonists of the peroxisome proliferator-activated receptor gamma (PPARg) signaling pathway (AID 743094; active = well fitted activation curve with a large enough effect in the signal ratio in the repeat runs, not every such curve was filed as active; the % refers to the signal ratio). The procedure, abridged: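 HEK293H PPARg-bla cells, 5 h settle at 37C/5% CO2; compound (DMSO) 17 h, 37C; B/G FRET substrate 1 h RT; fluorescence intensity read-out. qHTS format.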

Experiment [16] concerns the target Nuclear receptor subfamily 1 group I member 2 (Rattus norvegicus) (UniProt Q9R1A7). The experiment in a line: Rat pregnane X receptor (rPXR) activation by small molecules, qHTS assay (AID 1346983). Also: nearly all actives have a fitted effect of over 20% in size. The following applies: rPXR luciferase reporter cells, One-Glo luminescence, 24 h; max activation: active compounds read high. The procedure, abridged: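 Cell-based rPXR luciferase reporter assay, 2,000 cells per well, rested 5hr at 37 C before compound addition in DMSO, then 24 hr at 37 C. One-Glo reagent was added and luminescence read after 30 min at room temperature.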

Experiment [17] concerns the target Nuclear receptor subfamily 1 group I member 2 (Homo sapiens) (UniProt O75469). Briefly: CYP3A4 induction through human pregnane X receptor (PXR) by small molecules, qHTS assay (AID 1346984). Also: nearly all actives have a fitted effect of over 40% in size. The procedure, abridged: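 HepG2-derived DPX-2 line carrying PXR plus a CYP3A4-promoter luciferase reporter; cells plated 5 hr, compound-exposed 24 hr at 37C. CYP3A4 activity probed with 3uM (final) Luciferin-IPA for 3hr, then luciferase read after One-Glo.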

Experiment [18] shares this target. The experiment in a line: Human pregnane X receptor (PXR) activation by small molecules, qHTS assay (AID 1346985). Also: nearly all actives have a fitted effect of over 40% in size. Summed up:
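DPX-2 cells (HepG2 co-transfected with a PXR response element and a CYP3A4-promoter luciferase construct) were seeded at 2,000 per well, rested 5 hr at 37C, then exposed to DMSO-dissolved compounds for 24 hr. Activation was read as luciferase luminescence.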

Experiment [19] is described as follows: qHTS assay to identify small molecule antagonists of the androgen receptor (AR) signaling pathway using the MDA cell line - cell viability counter screen (AID 743041; also: nearly all actives have a fitted effect of over 45% in size). The procedure, abridged: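 In this qHTS counter assay, fluorescence intensity after CellTiter-Fluor addition indicated viability of MDA-kb2 AR-luc cells given compounds and R1881 for 16 h at 37C.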

The nature of experiment [20]: qHTS assay to identify small molecule antagonists of the androgen receptor (AR) signaling pathway - cell viability counter screen (AID 743033; also: nearly all actives have a fitted effect of over 45% in size).
% is scaled to controls: 0 for no effect and ±100 for the full control effect.

Chain of Peroxisome proliferator-activated receptor gamma (Homo sapiens) (P37231 whole entry, looked up): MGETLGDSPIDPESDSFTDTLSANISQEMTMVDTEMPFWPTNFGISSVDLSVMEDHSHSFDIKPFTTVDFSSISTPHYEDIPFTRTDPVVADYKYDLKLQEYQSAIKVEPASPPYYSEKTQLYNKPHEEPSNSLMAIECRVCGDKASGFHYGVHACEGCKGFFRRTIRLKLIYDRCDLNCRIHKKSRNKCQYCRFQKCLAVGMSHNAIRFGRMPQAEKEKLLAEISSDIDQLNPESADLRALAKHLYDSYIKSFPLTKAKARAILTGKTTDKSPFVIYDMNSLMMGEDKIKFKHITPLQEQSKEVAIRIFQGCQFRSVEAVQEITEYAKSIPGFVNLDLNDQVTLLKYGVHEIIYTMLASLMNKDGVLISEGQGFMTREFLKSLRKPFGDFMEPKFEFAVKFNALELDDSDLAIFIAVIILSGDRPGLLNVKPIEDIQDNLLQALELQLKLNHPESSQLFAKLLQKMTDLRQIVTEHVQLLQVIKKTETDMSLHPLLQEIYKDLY
Chain of Glucocorticoid receptor (Homo sapiens) (P04150 whole entry, looked up): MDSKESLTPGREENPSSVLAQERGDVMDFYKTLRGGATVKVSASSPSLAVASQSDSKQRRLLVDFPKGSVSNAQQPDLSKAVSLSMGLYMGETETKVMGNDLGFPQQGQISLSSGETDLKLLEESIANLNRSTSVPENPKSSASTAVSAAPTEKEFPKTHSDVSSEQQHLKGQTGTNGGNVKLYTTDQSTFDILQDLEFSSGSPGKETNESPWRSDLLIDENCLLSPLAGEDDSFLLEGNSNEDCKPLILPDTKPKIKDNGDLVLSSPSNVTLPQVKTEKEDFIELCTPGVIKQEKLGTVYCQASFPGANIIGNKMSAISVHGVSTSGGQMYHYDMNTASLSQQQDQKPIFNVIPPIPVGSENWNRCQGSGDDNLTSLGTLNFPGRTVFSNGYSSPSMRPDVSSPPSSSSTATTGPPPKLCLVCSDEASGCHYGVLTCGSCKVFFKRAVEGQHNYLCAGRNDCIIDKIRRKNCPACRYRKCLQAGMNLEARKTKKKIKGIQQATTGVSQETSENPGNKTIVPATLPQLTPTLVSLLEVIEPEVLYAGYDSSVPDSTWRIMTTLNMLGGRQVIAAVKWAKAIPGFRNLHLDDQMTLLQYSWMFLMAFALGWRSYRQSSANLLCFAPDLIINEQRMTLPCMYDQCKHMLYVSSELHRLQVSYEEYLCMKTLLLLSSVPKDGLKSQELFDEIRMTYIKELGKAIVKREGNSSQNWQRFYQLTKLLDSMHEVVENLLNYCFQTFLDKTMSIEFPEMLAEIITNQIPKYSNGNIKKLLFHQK
Chain of Nuclear receptor subfamily 1 group I member 2 (Rattus norvegicus) (Q9R1A7 whole entry, looked up): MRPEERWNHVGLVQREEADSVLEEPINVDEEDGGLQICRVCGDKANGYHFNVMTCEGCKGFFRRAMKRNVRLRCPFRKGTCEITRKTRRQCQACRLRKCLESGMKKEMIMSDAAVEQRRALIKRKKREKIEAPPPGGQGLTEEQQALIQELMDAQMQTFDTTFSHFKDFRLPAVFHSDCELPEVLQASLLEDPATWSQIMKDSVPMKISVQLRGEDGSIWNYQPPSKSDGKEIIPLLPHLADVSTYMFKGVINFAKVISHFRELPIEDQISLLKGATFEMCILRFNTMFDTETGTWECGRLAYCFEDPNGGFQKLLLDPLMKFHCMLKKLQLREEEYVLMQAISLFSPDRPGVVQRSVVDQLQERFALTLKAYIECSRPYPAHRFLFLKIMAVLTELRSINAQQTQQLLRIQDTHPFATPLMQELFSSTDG
Chain of Estrogen receptor (Homo sapiens) (P03372 whole entry, looked up): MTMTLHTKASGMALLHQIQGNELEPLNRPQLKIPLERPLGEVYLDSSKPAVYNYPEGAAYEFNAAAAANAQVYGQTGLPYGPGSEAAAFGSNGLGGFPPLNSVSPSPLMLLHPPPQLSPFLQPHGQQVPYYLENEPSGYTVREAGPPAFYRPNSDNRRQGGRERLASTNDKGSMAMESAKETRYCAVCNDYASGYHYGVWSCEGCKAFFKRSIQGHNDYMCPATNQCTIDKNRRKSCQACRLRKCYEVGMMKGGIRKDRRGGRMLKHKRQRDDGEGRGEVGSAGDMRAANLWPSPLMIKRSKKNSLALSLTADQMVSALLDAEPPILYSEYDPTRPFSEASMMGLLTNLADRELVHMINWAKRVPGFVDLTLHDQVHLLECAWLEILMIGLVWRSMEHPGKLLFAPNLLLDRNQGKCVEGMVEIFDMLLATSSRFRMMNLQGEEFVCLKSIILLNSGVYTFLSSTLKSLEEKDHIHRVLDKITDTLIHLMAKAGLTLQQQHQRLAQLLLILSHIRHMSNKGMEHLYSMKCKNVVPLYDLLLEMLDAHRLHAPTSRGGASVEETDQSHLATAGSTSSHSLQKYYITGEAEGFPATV

For `CC(=O)OC1CN2CCC1CC2` (stereo not given), the Potency entry in experiment [1], in [2], in experiment [3], in experiment [5], in [7] and in [8] was “inactive” throughout. In addition, the Potency result in experiment [9], in [10], in experiment [11], in experiment [12], in experiment [13] and in [14] was “inactive” in each case. Moreover, the Potency result in experiment [15], in experiment [17] and in experiment [18] was “inactive” in each case. Further, the compound was called inactive in experiment [4] and in experiment [6]. Further, the max activation in [16] was -0.436%.

As for `CC(Cc1ccccc1)NC=O` (stereo not given), the Potency entry in experiment [1], in experiment [2], in [3], in [5], in experiment [8] and in experiment [9] was “inactive” in each case. Moreover, the Potency entry in experiment [19], in [10], in experiment [15], in experiment [17] and in [18] was “inactive” throughout. Moreover, the result in [6] was inactive. Moreover, in experiment [16], the max activation is 0.0916%.

`CCCCNCC(O)c1ccc(O)cc1` (stereo not given): the Potency entry in experiment [1], in experiment [2], in experiment [3], in [5], in [7] and in [8] was “inactive” in each case. For the same compound, the Potency entry in [9], in [20], in [19], in experiment [10], in experiment [14] and in experiment [17] was “inactive” each time. In addition, the Potency entry in experiment [18] is “inactive”. Besides, the call in experiment [4] and in experiment [6] was inactive. In addition, the max activation in [16] was -0.163%.

For the compound `COc1ccc2c(c1)C13CCCC[C@@H]1C(C2)N(C)CC3` (stereo not given in full), the Potency result in [2], in experiment [3], in experiment [5], in experiment [7], in experiment [20] and in experiment [19] was “inactive” each time. Also, the Potency entry in [10], in experiment [11], in experiment [12], in experiment [13], in experiment [14] and in experiment [15] was “inactive” each time. Also, the Potency entry in experiment [17] and in experiment [18] was “inactive” in each case. The call in [4] and in [6] was inactive. In [16], the max activation was -0.312%.

`O=C1CCCCC1CN1CCCCC1` (stereo not given): the Potency entry in [1], in experiment [5], in experiment [7], in experiment [19], in experiment [10] and in experiment [11] was “inactive” in each case. Besides, the Potency result in experiment [12], in [13], in experiment [14], in experiment [15], in experiment [17] and in [18] was “inactive” each time. Moreover, in experiment [6], the result was inactive. The max activation in experiment [16] was -4.76%.

Regarding `C[N+]1([O-])[C@@H]2CC(OC(=O)[C@H](CO)c3ccccc3)C[C@H]1[C@@H]1O[C@@H]12` (stereo not given in full), the Potency result in [3], in experiment [5], in experiment [7], in [9], in experiment [20] and in experiment [10] was “inactive” in each case. Besides, the Potency entry in experiment [11], in experiment [12], in experiment [13], in experiment [14], in experiment [15] and in [17] was “inactive” each time. Further, the Potency result in experiment [18] was “inactive”. For the same compound, the result in [4] was inactive. The max activation in experiment [16] is 6.47% and -0.453%.

Take `c1csc(C2(N3CCCCC3)CCCCC2)c1`: the Potency result in experiment [1], in [2], in experiment [3], in experiment [5], in experiment [8] and in experiment [9] was “inactive” throughout. Further, the Potency result in experiment [20], in [10], in [11], in experiment [12], in experiment [13] and in [14] was “inactive” in each case. For the same compound, the Potency result in experiment [15] and in experiment [17] was “inactive” throughout. For the same compound, in experiment [6], the outcome was inactive. Also, the max activation in [16] is -0.931%.

Consider `O=C(CCl)c1ccc(Oc2ccc(C(=O)CCl)cc2)cc1`, for which the Potency entry in experiment [2], in [3], in experiment [5], in [20], in [19] and in experiment [10] was “inactive” each time. The Potency entry in experiment [11], in experiment [13], in experiment [14], in experiment [17] and in experiment [18] was “inactive” in each case. Besides, the compound was called inactive in experiment [4] and in experiment [6]. In addition, the Potency in experiment [8] is 26.6 µM (active); in experiment [9] it was 29.8 µM (active). Moreover, in experiment [16], the max activation is 7.38%.
